Drawing on the OligoGym collection, this text covers sensor-assay potency score (higher = more potent) for 39 sequences.

In one assay the target is INPP5F. The assay is described as follows: pooled miR-30 sensor sort-seq; sequence = guide strand. Particulars: shRNA.
Regarding TTCTTTGTATCTGTAGTGCAGT, the sensor-assay potency score (higher = more potent) is -0.359. Still for that read-out and setting: to TTCACTTCTGTCCAGCCGCGGT belongs -1.35; to TAGACTTAGTCGTTGATACTGG, -0.136.

The target of another assay is INVS. The description is as above. Conditions: shRNA.
Consider TTTAAAAACACTTTAACCGTTT, for which the sensor-assay potency score (higher = more potent) was -0.562.

As for TACTTGAGCATTATTTTCCAGT, the sensor-assay potency score (higher = more potent) is -0.382. On the same count and under the same terms, in the case of TTTTAAAAACACTTTAACCGTT it was -0.842. Same read-out and setting: to TTCGTGAGAACAACCATAGATT belongs -0.97; to TTAATATCTGGCAAACATCAGC, -0.861.

With AACATCAGTAGCATCTACTTGA, the sensor-assay potency score (higher = more potent) is 0.641.

TAAGACGTTATATTGCAGCTTT returned a sensor-assay potency score (higher = more potent) of 0.127.

TAGAAGAGAATGTCCATCTTGG: the sensor-assay potency score (higher = more potent) came to 0.67.

Sequence TTGGTCAACTAGATCTACCCTT showed a sensor-assay potency score (higher = more potent) of 0.547. Still for that read-out and setting: in the case of TTATTTTCTATTAATATCTGGC it was 0.295; in that of TTTTATTCACATCTGCTCCTGC, 0.562.

In turn, TTTGTTTTCTTCCTCTCGCTTT showed a sensor-assay potency score (higher = more potent) of 0.0611.

Another assay has as its target IP6K3. The assay is described as above. Particulars: shRNA.
On to TTGCAGAGAAAGTACTTCTTAT, for which the sensor-assay potency score (higher = more potent) was -0.832. Consider TGACACTACATTTTCCAGCAAC, for which the sensor-assay potency score (higher = more potent) is -1.2.

TTCATAGAACCTCTGCTCCCGG: the sensor-assay potency score (higher = more potent) is -0.506. The same measure, in the same setting: in the case of TACACTTGTCCACCAGTCTTGT it was -0.242; in that of TAGATGACAAGGAGAGAGCTGG, -0.213.

For the sequence TTTTCCAGCAACAAGAACCGAT, the sensor-assay potency score (higher = more potent) is -0.15. On the same count and under the same terms, to ATATTTACACTTGTCCACCAGT belongs -0.684; to TTCTTCCATAGTACTTGTCTTT, -1.16; to TTACACTTGTCCACCAGTCTTG, -0.0833. On the same count and under the same terms, in the case of TTTTCTTCCATAGTACTTGTCT it was 0.567; in that of TTGTTCTCTGGGTACTCGGAGC, -1.42; in that of TATTTGAGATCTATAGCCCAGA, -0.584.

For a further assay, the target named is IPO11. The description is as above. Particulars: shRNA.
With TTGTTCTCCTAGCATCTCCTGC, the sensor-assay potency score (higher = more potent) is -0.927. With TAATTCTAAACCATCTTCCAGA, the sensor-assay potency score (higher = more potent) was -0.364. Consider TAAATCTTGATCTTGAAGCAAG, for which the sensor-assay potency score (higher = more potent) is -0.725. On the same count and under the same terms, to TATACTTCTACTGCATTCCAGA belongs -0.431. On the same count and under the same terms, in the case of TATCTCTACACACATTATCTGT it was -0.812; in that of TAACAGGAAACTAAGCAGCTAT, -0.294. On the same count and under the same terms, in the case of TTAACTTCAAAGTTGTAGCTGT it was 0.668; in that of TTCCACAACCTTGAGCACCTGA, 0.832; in that of TTGTAGTAGAACTCGACCCATA, -0.751. With TAGCTGGGTGACAATCTCCGTA, the sensor-assay potency score (higher = more potent) is -0.584. Take TTCTTTAATAGCATCATCTGAA: the sensor-assay potency score (higher = more potent) was -0.198. The same measure, in the same setting: in the case of TTTGTAGTAGAACTCGACCCAT it was -0.362.
